This is an account of results in ChEMBL document CHEMBL3988442, “University of Dundee, Small-Polar-MMV Screening Library” (2021).

In this test the target is Chromo domain-containing protein 1 (Saccharomyces cerevisiae (strain ATCC 204508 / S288c) (Baker's yeast)) (UniProt P32657). Description: ScCHD-1 Enzyme Inhibition Assay. The test is classed as functional. The arrangement: scale not given: in the data most compounds retested in dose-response had high values. As to conditions: 30 µM.
Chain of Chromo domain-containing protein 1 (Saccharomyces cerevisiae (strain ATCC 204508 / S288c) (Baker's yeast)) (P32657 whole entry, the tested form may be a part): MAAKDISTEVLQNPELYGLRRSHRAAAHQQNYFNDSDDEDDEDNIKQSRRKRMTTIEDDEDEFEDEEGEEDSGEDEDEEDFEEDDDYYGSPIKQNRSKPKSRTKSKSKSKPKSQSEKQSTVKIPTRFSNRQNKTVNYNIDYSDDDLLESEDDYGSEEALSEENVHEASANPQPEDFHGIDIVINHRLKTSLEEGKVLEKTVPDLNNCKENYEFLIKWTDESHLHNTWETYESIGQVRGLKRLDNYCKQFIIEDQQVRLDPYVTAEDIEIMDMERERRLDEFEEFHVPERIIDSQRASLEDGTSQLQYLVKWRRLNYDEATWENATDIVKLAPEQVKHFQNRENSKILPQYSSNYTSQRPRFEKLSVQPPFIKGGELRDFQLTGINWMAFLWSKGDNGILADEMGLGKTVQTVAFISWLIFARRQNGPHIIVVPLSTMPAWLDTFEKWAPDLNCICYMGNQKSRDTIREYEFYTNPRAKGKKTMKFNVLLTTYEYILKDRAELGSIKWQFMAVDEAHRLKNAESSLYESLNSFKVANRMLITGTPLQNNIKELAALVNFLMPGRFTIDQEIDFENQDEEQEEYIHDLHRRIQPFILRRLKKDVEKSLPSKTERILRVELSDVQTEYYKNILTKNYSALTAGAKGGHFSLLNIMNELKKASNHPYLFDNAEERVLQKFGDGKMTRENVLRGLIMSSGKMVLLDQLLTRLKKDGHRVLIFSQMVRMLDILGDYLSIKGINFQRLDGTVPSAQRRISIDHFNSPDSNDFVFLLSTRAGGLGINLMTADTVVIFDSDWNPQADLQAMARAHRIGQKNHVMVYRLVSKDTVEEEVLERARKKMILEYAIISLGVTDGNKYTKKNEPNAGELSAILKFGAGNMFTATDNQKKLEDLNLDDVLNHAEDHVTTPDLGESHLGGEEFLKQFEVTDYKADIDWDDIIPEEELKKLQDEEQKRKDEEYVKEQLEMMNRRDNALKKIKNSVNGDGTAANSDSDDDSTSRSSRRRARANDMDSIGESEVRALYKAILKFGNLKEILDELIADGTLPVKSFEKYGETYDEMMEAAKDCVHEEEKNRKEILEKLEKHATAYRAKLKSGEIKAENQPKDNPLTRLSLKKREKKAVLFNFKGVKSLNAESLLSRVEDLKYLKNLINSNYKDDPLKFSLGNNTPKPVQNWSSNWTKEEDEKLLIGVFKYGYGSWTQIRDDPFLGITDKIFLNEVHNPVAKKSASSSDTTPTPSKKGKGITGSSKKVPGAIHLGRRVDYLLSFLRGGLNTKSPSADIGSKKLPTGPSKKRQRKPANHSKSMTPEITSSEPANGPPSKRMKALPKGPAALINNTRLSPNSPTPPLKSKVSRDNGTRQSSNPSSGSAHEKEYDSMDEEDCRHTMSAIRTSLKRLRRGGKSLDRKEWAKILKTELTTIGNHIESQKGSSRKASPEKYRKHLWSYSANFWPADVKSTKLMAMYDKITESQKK
`CNC(=O)C1CCN(C(=O)c2ccn(-c3ccc(F)cc3)n2)CC1`: the Percent Effect is -0.908%.
The figure for `COc1cccc([C@@H]2CN(C(=O)c3ccc(C)cc3O)C[C@H]2C(=O)O)c1` is -5.84%; for `O=C(Cc1cccc(F)c1)NCCNCc1ccco1` it is -7.92%.
Turning to `Cc1ncsc1C(=O)NC1CCN(CC(=O)NCc2ccccc2)CC1`, the Percent Effect is -2.75%.
For the molecule `CCN1CC(C(=O)N(C)Cc2ccon2)CC1=O` (centres undefined), the Percent Effect is -3.83%.
Turning to `COCc1c(C(=O)O)nnn1Cc1cccc(C(F)(F)F)c1`, the Percent Effect was -10.2%.
`O=C(NCC(O)c1cccc(F)c1)c1cccnc1O` (centres undefined): the Percent Effect was -7.57%.
For `Cc1nc(CN2CCOC(Cn3cncn3)C2)nc2ccccc12` (centres undefined) the value was -15.8%; for `CCc1nnc2n1CCN(C(=O)CN(C)Cc1ccccc1)C2`, -4.71%; for `CCn1nc(C)c(CNC(=O)c2cn(CCC3CCCCN3)nn2)c1C` (centres undefined), -5.55%.
The figure for `CCS(=O)(=O)Nc1ccc(C(=O)NCCCN2CCCC2)cc1` is -4.55%; for `COc1cccc(CN(C)C(=O)CSc2ccc3c(c2)OCCO3)c1` it is 0.365%; for `CC(C)c1cnc(CNc2c(F)cccc2-n2cccn2)o1` it is 0.741%.
The figure for `O=S(=O)(Cc1ccccc1F)NCCCN1CCCCC1` is -4.29%; for `CN(C)S(=O)(=O)N1CC[C@@H]2CN(Cc3cnn(C)c3)C[C@@H]2C1` it is -3.27%; for `CN(C(=O)Cc1ccc2c(c1)OCCO2)C1CCCC1` it is -0.571%.
Consider `C1CC(NCc2nc(C3CC3)no2)CN(Cc2noc(C3CC3)n2)C1` (centres undefined), for which the Percent Effect was -4.12%.
For `COCCN1C[C@@H]2CCCO[C@@H]2[C@H](NC(=O)c2cnccn2)C1` the value was -7.48%; for `Cc1nc2cc(C(=O)N3CCCC(n4cncn4)C3)ccc2n1C` (centres undefined), -2.87%.
In the case of `Cc1ccc(CN2CC(C(=O)N3CCCC3)C3(CCOCC3)C2)s1` (centres undefined), the Percent Effect was -4.71%.
For `Cc1cc(C2CCCN(C(=O)c3cnn(C)c3)C2)ccn1` (centres undefined) the value was -9.36%; for `COC(=O)N1CCCN(C(=O)NCc2ccc(Cl)s2)CC1`, -27.7%; for `NC(=O)CN1CCCN(C(=O)c2ccn(-c3ccccc3)n2)CC1`, -4.05%.
The figure for `CCc1nnc(CN2CCN(C(=O)c3cc4ccccc4[nH]3)CC2)o1` is -14.7%.
The figure for `Cn1ncc2c(=O)[nH]c(CN3CCC(Cc4ccccc4)CC3)nc21` is -10.4%; for `COCCN1C(=O)CO[C@H]2CN(Cc3c[nH]nc3-c3ccccc3)C[C@@H]21` it is -22.8%; for `CC(C(N)=O)S(=O)(=O)Cc1cc(Cl)c2c(c1)OCO2` (centres undefined) it is -7.99%.
In the case of `COc1ccc2cc(C(=O)N3CCCCC3CC(N)=O)[nH]c2c1` (centres undefined), the Percent Effect is -4.84%.
For `CC(C)c1nccn1C1CCCN(C(=O)c2cnc[nH]2)C1` (centres undefined) the value was -3.38%; for `COc1ccc(C(=O)N2CCC(Nc3ccc(C)nn3)CC2)c(F)c1`, -10.7%.
For `O=C(c1cnco1)N1C[C@@H]2CC[C@H](Oc3ccccc3F)[C@@H]2C1` the value was -6.6%; for `CN(C)C(=O)Cc1nc(CN2CCOC(Cn3cccn3)C2)cs1` (centres undefined), 1.28%.
For `Cc1ccoc1-c1nnc(CNCCn2cccn2)o1` the value was -15.5%; for `O=C(NCc1cnc2n1CCN(Cc1ccsc1)CC2)C1CCC1`, -4.47%.
Turning to `Cc1ccc(C2CCCCCN2Cc2cn(C)nc2C)s1` (centres undefined), the Percent Effect is -7.58%.
For `Cc1cccc(COC[C@H]2CC[C@H]3[C@H](CCN3C(=O)CC3CC3)O2)n1` the value was -5.1%; for `CC(Cn1cccn1)NC(=O)N(C)Cc1ccc(Cl)s1` (centres undefined), -2.46%.
The figure for `Fc1ccc(-c2nnc(CN3CCOC(Cn4cncn4)C3)o2)cc1` (centres undefined) is -2.35%.
The figure for `CCc1noc(C2CCCCN2C(=O)c2nnc3ccccc3n2)n1` (centres undefined) is -14.2%.
